What all share (assay): NCI-60 one-dose screen, 48 h (100 = growth as untreated, 0 = no growth, -100 = all killed)
Holding throughout (conditions): 10 µM unless noted

The test system of experiment [1] is NCI-H23 lung.
In experiment [2] the test system is NCI-H226 lung.
For experiment [3], the system named is NCI-H322M lung.
Experiment [4] has as its system HOP-62 NSCLC.
Experiment [5] relates to NCI-H460 lung.
Experiment [6] has as its system HOP-92 NSCLC.
The subject of experiment [7] is NCI-H522 lung.
Experiment [8] relates to A549/ATCC NSCLC.
The test system of experiment [9] is 786-0 renal.
For experiment [10], the system named is COLO 205 colon.

This is part of a sample that, as a whole, favours compounds with a hit. Of some 83,000 tested, about 20% had one in any assay.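 The test compound was applied at a single concentration to cells in 96-well plates for 48 hours, and percent growth was recorded.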 A number with no mark means an inactive call. Active and inactive are the calls of the source. The calls were made as follows: active = growth percent below 10; inactive = the rest.

On to `Cn1nc(N)c2cc([C@@H]3Nc4ccc5[nH]ncc5c4[C@H]4C5CCC(C5)[C@@H]34)ccc21` (stereo not given in full), for which the growth was 26.9% in [1]; 30.6% in experiment [2]; 48.9% in [3]; 46.9% in [4]; 2.68% (active) in experiment [5]; 105% in experiment [6]. Moreover, the growth in experiment [7] is 17.9%; in experiment [8], 28.5%; in experiment [9] it was 34.7%; in [10], 2.47% (active).

Turning to `COc1ccc(-c2nc3cc(C(=O)Nc4cc(OC)c(OC)c(OC)c4)ccc3n2C2CCCCC2)cc1`, the growth in experiment [1] is 93.6%; in experiment [2], 86.9%; in experiment [3], 97.9%; in experiment [4] it was 105%; in experiment [5], 99.7%; in [6] it was 72.7%. In addition, the growth is 77.2% in [7], 98.6% in experiment [8], 107% in experiment [9] and 110% in experiment [10].

For the molecule `Cc1cc(N2CCN(C)CC2)nc(NC2CCCC(Nc3ccnc4cc(Cl)ccc34)C2)n1` (stereo not given), the growth in [1] is 35.9%; in experiment [2], 5.72% (active); in [3], -6.32% (active); in [4], -31.2% (active); in experiment [5], -26.6% (active); in [6], -69.9% (active). Also, the growth in [7] was -46.4% (active); in experiment [8], 3% (active); in [9], -60.5% (active); in experiment [10], -76.1% (active).

Regarding `O=C(O)c1ccc(NC(=O)c2ccc(-c3cccc([N+](=O)[O-])c3)o2)cc1`, the growth is 91.8% in [1]; 89.3% in experiment [2]; 95% in experiment [3]; 103% in [4]; 102% in [5]; 98.6% in experiment [6]. The growth is 94.5% in experiment [7], 101% in experiment [8], 105% in experiment [9] and 107% in experiment [10].

On to `N#CCCN=Nc1c(O)[nH]c2ccc([N+](=O)[O-])cc12`, for which the growth in experiment [1] was 94.9%; in experiment [2], 96%; in experiment [3], 98%; in experiment [4], 99.4%; in [5], 102%; in experiment [6] it was 102%. The growth was 78.8% in [7], 114% in experiment [8], 104% in experiment [9] and 109% in experiment [10].

Turning to `CC(=O)O[C@H]1CC[C@]2(C)[C@H]3CC=C4[C@@H]5CC(C)(C)CC[C@]5(C(=O)NCCNCCNCCN)CC[C@@]4(C)[C@]3(C)CC[C@H]2C1(C)C`, the growth in [1] is 86.5%; in experiment [2] it was 91.4%; in [3], 95.2%; in experiment [4] it was 87.5%; in experiment [5], -56.3% (active); in experiment [6], 61.9%. The growth in experiment [7] was 54.3%; in experiment [8] it was 43%; in experiment [9], -56.3% (active); in [10] it was -93.1% (active).

`O=C(COc1ccc(-c2nc3cc(Cl)c(Cl)cc3[nH]2)cc1)N=Nc1c(O)[nH]c2ccccc12`: the growth is 31.8% in experiment [1]; -30.2% (active) in experiment [2]; 4.51% (active) in experiment [3]; 50.1% in [4]; -69.6% (active) in experiment [5]; -33.3% (active) in experiment [6]. Further, the growth in experiment [7] was 13.6%; in experiment [8], 29%; in experiment [9] it was -44.8% (active); in experiment [10], 12.6%.

Regarding `OC(c1cc2cc(Cl)c(Cl)cc2c2cc(C(F)(F)F)ccc12)C1CCCCN1` (stereo not given), the growth was -52.9% (active) in experiment [1]; -72.3% (active) in [2]; -8.7% (active) in experiment [3]; -80.7% (active) in [4]; -71.8% (active) in experiment [5]; -70.9% (active) in [6]. The growth in experiment [7] was -78.4% (active); in experiment [8], -84% (active); in experiment [9] it was -78.1% (active); in experiment [10] it was -88.2% (active).

With `COC(=O)c1ccc2oc(NC(=O)c3ccc(Nc4ccc([N+](=O)[O-])cc4C)c([N+](=O)[O-])c3)nc2c1`, the growth in [1] was 95.9%; in [2], 92.1%; in experiment [3], 101%; in [4], 107%; in experiment [5], 101%; in experiment [6], 101%. Also, the growth in experiment [7] is 94.4%; in experiment [8], 100%; in experiment [9] it was 99.8%; in experiment [10] it was 107%.

`O=C(CN1C(=O)/C(=C/c2ccc(Cl)cc2)SC1=S)NCCCN1CCOCC1`: the growth is 97% in experiment [1]; 95.2% in experiment [2]; 104% in [3]; 111% in experiment [4]; 101% in experiment [5]; 85.7% in experiment [6]. Moreover, the growth in experiment [7] was 96.9%; in experiment [8], 104%; in experiment [9], 111%; in [10], 116%.

`Nc1ccc(-c2cc3c(Nc4ccc(Oc5cccc(C(F)(F)F)c5)c(Cl)c4)ncnc3s2)cc1`: the growth in [1] is 69.6%; in experiment [2] it was 69%; in [3], 61.9%; in experiment [4], 90.2%; in experiment [5] it was 69.5%; in experiment [6] it was 87.8%. Besides, the growth in [7] is 53.6%; in experiment [8] it was 51.4%; in experiment [9], 73.9%; in [10], 91.3%.

`O=C(/C=C/c1cccc(Cl)c1)c1ccc(O)c(CN2CCN(c3cc4c(cc3F)c(=O)c(C(=O)O)cn4C3CC3)CC2)c1`: the growth was 56.4% in experiment [1]; 62% in experiment [2]; 37.8% in experiment [3]; 37.2% in [4]; 44% in [5]; 21.8% in experiment [6]. The growth was 17.3% in experiment [7], 25.8% in [8], 33.6% in experiment [9] and 136% in experiment [10].

With `Cc1cc2nc3[nH]c4ccccc4c3nc2cc1C`, the growth in [1] was 99.6%; in [2] it was 96.1%; in [3], 98.7%; in experiment [4] it was 94.2%; in experiment [5], 93.8%; in [6], 67.2%. The growth in experiment [7] was 94%; in experiment [8], 87.2%; in [9] it was 79.3%; in [10], 88%.

For the origin of these results see PubChem BioAssay (NCI).
